# In PubChem BioAssay AID743294 (Broad Institute, 2014):
# Measured potencies and affinities stand elsewhere. Calls of active or inactive are those of the source.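 The calls were made as follows: active = compounds lowering fluorescence whose fitted half-maximal dose is at most twice the top valid dose; inconclusive = flat fit between -70% and -30%, or poor curve fit; inactive = the rest.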
# Biological target: Caspase-8 (Homo sapiens) (UniProt Q14790)
# Assay: caspase-8 inhibition counter-screen, dose response, selectivity assay for caspase-6 inhibitor project, biochemical, Z-IETD-R110 fluorescence, cherry-picked samples (AID 743294)
# Settings: purified caspase-8, Z-IETD-R110 cleavage fluorescence; series mostly up to 35 µM; activity change, negative = inhibition: at the top concentration
# Caspase-8 (Homo sapiens), sequence (Q14790 whole entry, looked up): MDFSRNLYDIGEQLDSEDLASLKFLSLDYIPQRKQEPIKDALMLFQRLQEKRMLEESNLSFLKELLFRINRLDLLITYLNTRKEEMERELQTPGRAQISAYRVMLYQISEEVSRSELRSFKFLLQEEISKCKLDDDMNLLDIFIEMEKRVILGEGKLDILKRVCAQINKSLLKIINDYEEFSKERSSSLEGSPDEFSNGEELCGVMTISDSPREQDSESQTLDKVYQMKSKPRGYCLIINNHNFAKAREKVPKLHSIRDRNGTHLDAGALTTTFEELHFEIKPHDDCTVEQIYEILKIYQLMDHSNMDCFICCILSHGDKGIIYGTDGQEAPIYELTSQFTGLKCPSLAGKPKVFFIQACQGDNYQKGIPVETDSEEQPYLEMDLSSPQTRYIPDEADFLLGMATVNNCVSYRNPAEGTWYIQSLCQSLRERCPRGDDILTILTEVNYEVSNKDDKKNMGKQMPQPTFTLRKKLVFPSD
row,Structure (SMILES),"activity change, negative = inhibition"
1,O=c1c(CO)cc(CO)cc(CO)c1O,4.83% (inactive)
2,O=C(O)CC(CCc1ccccc1)OC1OC(CO)C(O)C(O)C1O (centres undefined),-1.96% (inactive)
3,COc1ccc(NS(=O)(=O)c2ccc3c(c2)[C@H]2C=CC[C@H]2[C@@H](c2ccc(C(=O)O)cc2)N3)cc1,-2.93% (inactive)
4,Cc1cc(C=O)c(C)n1-c1ccc(Cl)c(C(=O)O)c1,7.49% (inactive)
5,[O-][n+]1onc2c1CCc1c-2nn(-c2ccccc2Cl)[n+]1[O-],-0.399% (inactive)
6,CCOC(=O)c1sc2nc(OCCN3CCOCC3)cc(C)c2c1N,-10.5% (inactive)
7,Cc1oc2c(cc(NS(=O)(=O)c3ccc(C(C)C)cc3)c3ccccc32)c1C(=O)O,-1.4% (inactive)
8,Cc1ccc(S(=O)(=O)Nc2csc(C)c2C(=O)O)cc1,6.52% (inactive)
9,Nc1cc(S(=O)(=O)O)cc([N+](=O)[O-])c1O,2.88% (inactive)
10,COc1cc(NC(C)CCCNC(C)C)c2ncccc2c1OC (centres undefined),-11.9% (inactive)
11,Cc1ccc(S(=O)c2ccc([N+](=O)[O-])c3nonc23)cc1 (centres undefined),-3.86% (inactive)
12,Nc1ccc(Nc2ccccc2)c(S(=O)(=O)O)c1,1.15% (inactive)
13,COc1ccc(C(=O)OCC(=O)Nc2ncc([N+](=O)[O-])s2)cc1OC,-10.6% (inactive)
14,O=C(Nc1ccc(S(=O)(=O)Nc2cnc3ccccc3n2)cc1)c1ccc(Cl)c([N+](=O)[O-])c1,4.27% (inactive)
15,CC(CNc1ccccc1O)C(=O)O (centres undefined),1.88% (inactive)
16,O=P(c1ccccc1)(c1ccccc1)c1cc(S(=O)(=O)O)ccc1O,2.21% (inactive)
17,Cc1[nH]nc(S(=O)CC(=O)O)c1[N+](=O)[O-] (centres undefined),-4.33% (inactive)
18,CCOC(=O)[C@H](Cc1c[nH]c2ccccc12)NC(=O)CN=[N+]=[N-],4.03% (inactive)
19,C/C(CC(=O)N1CCCC1)=N\NC(=O)c1cc2ccccc2cc1O,1.86% (inactive)
20,CNS(=O)(=O)c1cccc(C(=O)OCC(=O)N2c3ccccc3NC(=O)C2(C)C)c1,-7.76% (inactive)

row,Structure (SMILES),"activity change, negative = inhibition"
1,CO[C@H]1CN(C)C(=O)c2cc(NC(C)=O)ccc2OC[C@@H](C)N(C(=O)CC2CC2)C[C@H]1C,6.41% (inactive)
2,O=C(Nc1ccc2nc3n(c(=O)c2c1)CCCCC3)c1c(F)ccc([N+](=O)[O-])c1F,-5.39% (inactive)
3,CCCCNC(=O)c1nc(C2CCNCC2)oc1-c1cccc(C(F)(F)F)c1,-7.09% (inactive)
4,O=C(O)CCc1ccc(-c2ccc(Br)cc2)n1CC(=O)O,0.86% (inactive)
5,O=C(O)/C(=C\c1ccc(Cl)c([N+](=O)[O-])c1)c1ccc(S(=O)(=O)N2CCCC2)s1,4.55% (inactive)
6,Nc1c(O)cccc1C(=O)O,-9.42% (inactive)
7,COc1cc(NCCCCC(C)N)c2nccc(C)c2c1 (centres undefined),1.09% (inactive)
8,O=C(C[C@@H]1C[C@H]2c3cc(NC(=O)NC4CCCCC4)ccc3O[C@H]2[C@H](CO)O1)NCc1ccccn1,-2.62% (inactive)
9,O=c1cc2c(=O)oc3cc(O)c(O)oc3c2c(O)c1O,-4.58% (inactive)
10,O=C(CCO)c1ccc(O)cc1,4.64% (inactive)
11,CCN(CC)CCCC(C)n1c2nc(=O)[nH]c(=O)c-2nc2cc(Cl)ccc21 (centres undefined),399% (inactive)
12,COc1ccc([N+](=O)[O-])cc1NC(=O)CCS(=O)(=O)c1ccc(Br)cc1,4.06% (inactive)
13,O=[N+]([O-])c1c(Nc2ccccn2)cc(Cl)c2nonc12,-1.29% (inactive)
14,COCCn1c2nc(=O)n(-c3ccccc3)c(=O)c-2nc2ccccc21,125% (inactive)
15,Oc1cc2c(cc1O)[C@H]1c3ccc(O)c(O)c3OC[C@@]1(O)C2,-0.465% (inactive)
16,O=C(O)Cc1ccc(-n2cccc2)cc1,1.25% (inactive)
17,CCCSC1=N/C(=C\c2ccc([N+](=O)[O-])o2)C(=O)S1,-9.42% (inactive)
18,Cc1cc(C=O)c(C)n1-c1cc(C(=O)O)cc(C(=O)O)c1,6.11% (inactive)
19,Cn1cnnc1SCC(=O)Nc1ncc([N+](=O)[O-])s1,-6.58% (inactive)
